Drawing on PubChem BioAssay (NCI), this text covers growth for 36 compounds.

The panel holds about 83,000 compounds, 20% with a hit somewhere; the sample as a whole holds those more often.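 Compound tested at a single concentration for 48 hours in 96-well plates; a percent growth value below 10 was scored as active.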 Unmarked numbers belong to inactive results. The source made the active and inactive calls.

The subject of this test is OVCAR-5 ovarian. Briefly: NCI-60 one-dose screen, 48 h (100 = growth as untreated, 0 = no growth, -100 = all killed). Conditions: 10 µM unless noted.
Turning to `COc1cc2c(cc1O)CC[C@@H]1[C@@H]2CC[C@]2(C)[C@@H](NCCN(C)C)CC[C@@H]12`, the growth was -84% (active).

On to `COc1cccc2c1C(=O)c1c(O)c3c(c(O)c1C2=O)C[C@](O)(C(=O)CO)C[C@H]3O[C@@H]1C[C@@H](NC(=O)CCCN(C)C2(c3ccc(F)cc3)CC3CCC2C3)[C@H](O)[C@@H](C)O1` (stereo partly specified), for which the growth was -48.3% (active).

On to `O=c1cc(CSc2nnc(SCc3cc(=O)oc4c3ccc3ccccc34)o2)c2ccc3ccccc3c2o1`, for which the growth is 99.7%.

Turning to `COc1cc2c(cc1O)CC[C@@H]1[C@@H]2CC[C@]2(C)[C@@H](OCCN(C)C)CC[C@@H]12`, the growth is 78.8%.

On to `COc1ccc(-c2nnc(SCC(=O)c3ccc(Cl)cc3)o2)cc1`, for which the growth was 93.3%.

Consider `NC(=NCCCOc1ccc(Cl)cc1)Nc1ccc(C(F)(F)F)cc1`, for which the growth is 48.4%.

Turning to `CCCCC[C@H]1C/C=C2/C(=O)C=C[C@@H]2C/C=C\CCCC(=O)O1`, the growth is -9.16% (active).

`CNC(=O)c1cc(Oc2ccc(NC(=O)Nc3ccc(Cl)c(OC(F)(F)F)c3)c(F)c2)ccn1`: the growth was 56.7%.

`COc1ccc2c(c1)C(=O)/C(=C/c1cccnc1)CC2`: the growth is 93%.

In the case of `COc1cccc(-c2nc(SCC(=O)Nc3ccc(C(=O)/C=C/c4ccc(OC)c(OC)c4)cc3)[nH]c(=O)c2C#N)c1`, the growth is 110%.

For `CCCn1c(=O)[nH]c(N)c([C@H]2c3ccccc3Oc3[nH]c(=O)n(CCC)c(=O)c32)c1=O`, the growth was 99.4%.

For `C=C1C(=O)O[C@H]2[C@H]1CC/C(COC(=O)NCc1ccc(OC)c(OC)c1)=C\CC[C@@]1(C)O[C@@H]21`, the growth is 85.1%.

Turning to `N#CN1CC[C@H](C(=O)Nc2cc3cc(C(N)=O)ccc3cn2)C1`, the growth was 5.15% (active).

`O=C1c2c(O)cc(O)cc2-c2c(-c3ccc(O)cc3)oc3cc(O)cc1c23`: the growth is 111%.

Take `O=C1/C(=C/c2ccccc2O)N=C2SCCCN12`: the growth was 91.7%.

With `COc1ccc(CN2c3ccccc3Sc3ccccc32)c(C(F)(F)F)c1`, the growth is 65.5%.

`COc1ccc(-c2nc(SCC(=O)Nc3ccc(C(=O)/C=C/c4ccc(Cl)cc4)cc3)[nH]c(=O)c2C#N)cc1`: the growth is 109%.

In the case of `COc1ccc2c(c1)CC/C(=C\c1cncc(Br)c1)C2=O`, the growth is 86.8%.

For the compound `COc1ccc2c(c1)C(=O)/C(=C/c1ccccn1)CC2`, the growth is 92.1%.

As to `Cc1nc(Nc2ccc(F)c(Cl)c2)sc1C(=O)O`, the growth was 51.2%.

`CCOC(=O)c1sc(Nc2ccc(Cl)cc2)nc1C`: the growth was 51.6%.

As to `CC(=O)O[C@H]1C(=O)[C@@]2(C)[C@H]([C@H](OC(=O)c3ccccc3)[C@]3(O)C[C@H](OC(=O)[C@H](OC(=O)CCC(=O)OC4CCC(S/N=C(N)/N=C(\N)N(C)C)CC4)[C@@H](NC(=O)c4ccccc4)c4ccccc4)C(C)=C1C3(C)C)[C@]1(OC(C)=O)CO[C@@H]1C[C@@H]2O` (stereo partly specified), the growth is 39.5%.

`CC(=O)OC[C@H]1O[C@H](OC(C)=O)[C@H](NC(=O)/C=C/CCl)[C@@H](OC(C)=O)[C@@H]1OC(C)=O`: the growth was 84.5%.

Regarding `COc1cc(-c2nc(C(=O)NCC(=O)NO)nn2-c2ccc(Cl)cc2)cc(OC)c1OC`, the growth was 93.3%.

Turning to `C=C1C(=O)O[C@H]2[C@H]1CC/C(COC(=O)NCCc1ccc(OC)c(OC)c1)=C\CC[C@@]1(C)O[C@@H]21`, the growth is 82.8%.

With `CC/C=C\C[C@H](O)C/C=C1/C(=O)C=C[C@@]1(C)C/C=C\CCCC(=O)OC`, the growth was 99.8%.

Regarding `Cc1ccc2oc(=O)cc(C3c4ccc([nH]4)C(c4cc(=O)oc5ccc(C)cc45)c4ccc([nH]4)C(c4cc(=O)oc5ccc(C)cc45)c4ccc([nH]4)C(c4cc(=O)oc5ccc(C)cc45)c4ccc3[nH]4)c2c1` (stereo unspecified), the growth is -11.7% (active).

As for `COc1cccc2c1C(=O)c1c(O)c3c(c(O)c1C2=O)C[C@](O)(C(=O)CO)C[C@H]3O[C@@H]1C[C@@H](NC(=O)CCCCCN(C)C2(c3ccc(F)cc3)CC3CCC2C3)[C@H](O)[C@@H](C)O1` (stereo partly specified), the growth was -51.6% (active).

Consider `NC(=NCCCC1(c2ccccc2)CCCC1)Nc1ccc(Cl)cc1`, for which the growth was 59.8%.

As for `O=c1oc2c(C(F)(F)F)cccc2cc1-c1csc(Nc2ccc(OCCF)cc2)n1`, the growth was 67.5%.

For `CNC(=O)c1cc(Oc2ccc(NC(=O)Nc3ccc(Cl)c(SC)c3)c(F)c2)ccn1`, the growth is 77.8%.

For the compound `c1ccc2[nH]c(-c3ccc(Nc4nc(N5CCCC5)nc5[nH]ncc45)cc3)nc2c1`, the growth is 17.9%.

In the case of `CC/C=C\C/C=C\C[C@H]1C/C=C2/C(=O)C=C[C@@H]2C/C=C\CCC(=O)O1`, the growth is 44.6%.

On to `COc1ccc(CN2c3ccccc3Sc3ccccc32)cc1O`, for which the growth was 86%.

On to `CCOc1ccc(-n2nc(C(=O)Nc3cc(OC)c(OC)c(OC)c3)nc2-c2cc(OC)c(OC)c(OC)c2)cc1`, for which the growth is 102%.

For the compound `CC/C=C\C[C@H]1C/C=C2/C(=O)C=C[C@H]2C/C=C\CCCC(=O)O1`, the growth was 87.8%.
